In the supplement of paper PMC10981050:
Several values for one entry are separate records, joined by “and”; a condition that tells them apart may be missing. Identical values can stand only once.

What was measured:
Assay in all cases: cell viability relative to vehicle control; higher = less cytotoxic
K562 = details: 10 µM; SRSF2 genotype: SRSF2 wt/wt
Method in brief: (§1)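 Four leukaemia lines, as CRISPR-edited mutant clones and isogenic wild-type clones, were tested against Selleck bioactive, kinase and epigenetic probe libraries after removal of identity-inconsistent compounds. Cells were exposed to a single 10 µM dose for 48 h, and CellTiter-Glo luminescence was then read. Viability was calculated relative to the on-plate vehicle control.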

MARIMO = details: 10 µM
Method in brief: as §1

MOLM14 = details: 10 µM
Method in brief: as §1

OCI-AML2 = details: 10 µM
Method in brief: as §1

Compound	cell viability (K562)	cell viability (MARIMO; SRSF2 genotype: SRSF2 P95H/wt)	cell viability (MARIMO; SRSF2 genotype: SRSF2 wt/wt)	cell viability (MOLM14; SRSF2 genotype: SRSF2 P95H/wt)	cell viability (MOLM14; SRSF2 genotype: SRSF2 wt/wt)	cell viability (OCI-AML2; SRSF2 genotype: P95H/wt)	cell viability (OCI-AML2; SRSF2 genotype: wt/wt)
O=c1cc(-c2ccc(O)c(O)c2O)oc2ccccc12	69.2%	98.5%	87.9%	81.8%	68.4%	108%	105%
Cc1cnc(-c2cnc(NCCNc3ccc(C#N)cn3)nc2-c2ccc(Cl)cc2Cl)[nH]1	63.6% and 69.4%	96.3% and 94.4%	119% and 126%	87.2% and 98.8%	103% and 110%	95.8% and 99.6%	124% and 133%
O=C1NC(=O)[C@@H](c2cn3c4c(cccc24)CCC3)[C@@H]1c1c[nH]c2ccccc12 [ARQ 197 (Tivantinib)]	37%	6.87%	9.91%	17.9%	4.13%	12.1%	15.4%
O=C(CCCCCCNC(=O)c1cnc(N(c2ccccc2)c2ccccc2Cl)nc1)NO [Citarinostat (ACY-241)]	47.4%	8.12%	20.9%	2.1%	1.84%	0.7%	1.25%
CCS(=O)(=O)N1CCN(c2ccc(Nc3ncc(C(N)=O)c(NC4CC4)n3)cc2)CC1	63.2%	65.2%	63.1%	7.8%	8.15%	12.1%	15.5%
COc1cc(-c2cc(-c3ccc(N4CCNCC4)cc3)cnc2C)cc(OC)c1OC	31.1%	46.2%	46.9%	37.1%	31.9%	17.7%	29.3%
O=C(O[C@@H]1O[C@@H]2COC(=O)c3cc(O)c(O)c(O)c3-c3c(cc(O)c(O)c3O)C(=O)O[C@H]([C@H]1O)[C@@H]2O)c1cc(O)c(O)c(O)c1 [Corilagin]	81.5%	86.9%	81.3%	86.4%	82.2%	103%	96.2%
CN(c1ncccc1CNc1nc(Nc2ccc3c(c2)CC(=O)N3)ncc1C(F)(F)F)S(C)(=O)=O	27.9% and 21.1%	10.2% and 11.6%	3.77% and 4.68%	0.98% and 1.3%	0.43% and 0.45%	1.6% and 2.15%	13% and 13.3%
CCn1cc(C(=O)O)c(=O)c2c(N)c(F)c(NC3CCCCC3)cc21	80.6%	94.2%	125%	106%	117%	120%	136%
CC=C(C)C(=O)OC1C(OC(C)=O)C2(CO)C(O)CC3(C)C(=CCC4C5(C)CCC(OC6OC(C(=O)O)C(OC7OC(CO)C(O)C(O)C7O)C(O)C6OC6OC(CO)C(O)C(O)C6O)C(C)(CO)C5CCC43C)C2CC1(C)C (configuration not stated) [Escin]	48.9%	90.1%	90.1%	53.3%	67.9%	23.9%	31.4%
Cn1cc(-c2ccc(F)c(C(F)(F)F)c2)nc1C1CCN(c2ncnc3[nH]ncc23)CC1	86% and 80.8%	88.3% and 83.6%	96.6% and 99.4%	92.3% and 80.4%	95.3% and 97.3%	85.9% and 77.1%	92.6% and 79.5%
O=C(Cc1cccc(OC(F)(F)F)c1)Nc1ccc(CCCCc2nnc(NC(=O)Cc3ccccn3)s2)nn1	58.5%	23.7%	21.2%	44.3%	53.4%	20.1%	24.8%
Cc1cc(N2C[C@@H](C)N[C@@H](C)C2)ncc1-c1ccc(-c2nc3c(ccn3C)c(=O)[nH]2)cc1	59%	79.6%	76.4%	0.95%	1.53%	5.67%	3.85%
COc1cc2nccc(Oc3ccc(NC(=O)Nc4ccc(F)cc4F)c(F)c3)c2cc1OC	93.5%	109%	112%	25.1%	19.4%	40.2%	51.5%
Oc1ccc2c(c1)OC[C@]1(O)Cc3cc(O)c(O)cc3[C@H]21 [Brazilin]	85.9%	46.3%	11.3%	40.4%	45.2%	73.2%	77.5%
c1cc(-c2cnn3cc(-c4ccc(OCCN5CCCCC5)cc4)cnc23)ccn1 [Dorsomorphin (Compound C)]	64.1%	73.8%	80.9%	16.4%	10.9%	33.1%	36.2%
